Our source for the outcome and AC50 values is PubChem BioAssay (EPA / NIEHS).

Records with an inconclusive call do not appear. Active and inactive are the calls of the source. Rule for the calls, unless noted: active = hit-call score of the fitted dose curve at least 0.9, where 1 is the maximum; inactive = score below 0.9.

The nature of assay [1]: ATG_Oct_MLP_CIS: Attagene CIS-FACTORIAL HepG2 Assay for human Octamer-Binding Transcription Factor (Oct) (AID 2282993). The following applies: HepG2 Attagene cis-factorial Oct reporter, mRNA; actives raise or lower the signal. Put shortly: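 HepG2, transient MRTU transfection, cis promoter elements; 24 h dosing; RT-PCR/CE fluorescence read-out of reporter mRNA; fit both directions vs DMSO.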

Assay [2] can be described thus: BSK_3C_TissueFactor: BioMAP Diversity Plus: 3C Assay for Tissue Factor Biomarker Activity (AID 2282997). Conditions: BioMAP 3C HUVEC, tissue factor biomarker readout; actives raise or lower the signal. A digest of the protocol:
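HUVEC were treated 24 h, then surface tissue factor measured by ELISA and fitted bidirectionally against DMSO. Parallel SRB total-protein staining assessed overt cytotoxicity at the same time point.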

The nature of assay [3]: BSK_3C_uPAR: BioMAP Diversity Plus: 3C Assay for Urokinase-type plasminogen activator receptor (uPAR) Biomarker Activity (AID 2282998). The following applies: BioMAP 3C HUVEC, uPAR biomarker ELISA; actives raise or lower the signal. Put shortly:
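A multiplexed primary-cell system built on human umbilical vein endothelium was used, with chemical present for 24 h before reading. Cell-surface uPAR was detected by ELISA; signal change in either direction counted against DMSO.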

Assay [4] can be described thus: BSK_3C_VCAM1: BioMAP Diversity Plus: 3C Assay for Vascular cell adhesion molecule 1 (VCAM1) Biomarker Activity (AID 2282999). Conditions: BioMAP 3C HUVEC, VCAM1 ELISA, cytokine-stimulated; actives raise or lower the signal. A digest of the protocol: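 Human umbilical vein endothelial cells were dosed with compound for 24 h, after which cell-surface VCAM-1 was quantified by ELISA. Bidirectional curve fitting used DMSO as negative control and activity baseline.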
(In general: In an ELISA, binding on a coated surface is turned into a signal by an enzyme label.)

Assay [5] can be described thus: BSK_4H_Eotaxin3: BioMAP Diversity Plus: 4H Assay for Eotaxin 3 Biomarker Activity (AID 2283000).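 For outcome: CCL26 protein level quantified by ELISA in parallel with SRB cytotoxicity check.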 Conditions: primary human endothelial cells (HUVEC); actives raise or lower the signal. Put shortly: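 Eotaxin-3 (CCL26) levels were measured by ELISA in HUVEC primary cultures 24 h post-dosing. Gain or loss of signal was fitted in both directions, with DMSO serving as baseline and negative control.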

Assay [6] deals with human Peroxisome Proliferator-activated Receptor alpha (PPARa), PPARA (gene 5465) (UniProt Q07869). Description: ATG_PPARa_TRANS: Attagene TRANS-FACTORIAL HepG2 Assay for human Peroxisome Proliferator-activated Receptor alpha (PPARa) (AID 2283001; active = hit-call score of the fitted dose curve at least 0.9, where 1 is the maximum). A digest of the protocol: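 Gain-of-signal endpoint: reporter mRNA induction relative to DMSO, detected by fluorescent RT-PCR and capillary electrophoresis. HepG2 cells transiently carried GAL4-UAS-driven reporter units plus NR-Gal4 fusion; exposure lasted 24 h.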
human Peroxisome Proliferator-activated Receptor alpha (PPARa), PPARA (gene 5465), sequence (Q07869 whole entry, looked up, the tested form may be a part): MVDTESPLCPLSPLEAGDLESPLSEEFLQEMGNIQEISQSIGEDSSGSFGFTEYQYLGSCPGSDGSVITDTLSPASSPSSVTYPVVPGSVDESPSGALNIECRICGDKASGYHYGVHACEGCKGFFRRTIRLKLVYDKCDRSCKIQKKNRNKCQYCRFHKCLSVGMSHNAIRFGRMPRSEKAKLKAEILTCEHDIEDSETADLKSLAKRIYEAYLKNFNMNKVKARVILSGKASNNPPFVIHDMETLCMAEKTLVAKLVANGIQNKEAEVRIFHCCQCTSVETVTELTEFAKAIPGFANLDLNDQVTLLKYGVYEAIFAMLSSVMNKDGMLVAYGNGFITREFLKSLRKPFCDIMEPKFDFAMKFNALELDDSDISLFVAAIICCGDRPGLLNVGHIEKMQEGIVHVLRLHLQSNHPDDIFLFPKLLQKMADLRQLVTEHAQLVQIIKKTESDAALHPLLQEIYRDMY

Read-out in assay [7]: Intercellular Adhesion Molecule 1 (ICAM1), ICAM1 (gene 3383)
Description: BSK_3C_ICAM1: BioMAP Diversity Plus: 3C Assay for Intercellular Adhesion Molecule 1 (ICAM1) Biomarker Activity (AID 2283003). Conditions: primary human endothelial cells (HUVEC); actives raise or lower the signal. Put shortly:
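HUVEC primary cells stimulated under 3C conditions; ICAM1 measured by ELISA 24 h after compound dosing. Curves fitted bidirectionally against the DMSO baseline. Overt cytotoxicity checked by SRB staining of parallel cultures.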

Assay [8] is described as follows: BSK_3C_Proliferation: Cell Proliferation Assessment in the BioMAP Diversity Plus: 3C Assay (AID 2283006).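 For AC50: potency may reflect either rise or fall in cell number versus DMSO.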 Conditions: primary human endothelial cells (HUVEC). A digest of the protocol:
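Subconfluent HUVEC (3C system) cultured with chemical; relative cell number read at 48 h by sulforhodamine B total-protein staining (0.1% SRB after 10% TCA fixation, 560 nm). Bidirectional fit relative to DMSO.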

Assay [9] deals with Peroxisome proliferator-activated receptor gamma (Homo sapiens) (UniProt P37231). As to the kind of experiment: ATG_PPARg_TRANS: Attagene TRANS-FACTORIAL HepG2 Assay for human Peroxisome Proliferator-activated Receptor-gamma (PPARg) (AID 2283007; active = hit-call score of the fitted dose curve at least 0.9, where 1 is the maximum). A digest of the protocol: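 Twenty-four hours after chemical dosing of transiently transfected HepG2 cells, isolated RNA was converted to cDNA, reporter sequences amplified and 6-FAM-labelled, then HpaI-digested and analysed by capillary electrophoresis. Signal increase against DMSO was fitted.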
Peroxisome proliferator-activated receptor gamma (Homo sapiens), sequence (P37231 whole entry, looked up): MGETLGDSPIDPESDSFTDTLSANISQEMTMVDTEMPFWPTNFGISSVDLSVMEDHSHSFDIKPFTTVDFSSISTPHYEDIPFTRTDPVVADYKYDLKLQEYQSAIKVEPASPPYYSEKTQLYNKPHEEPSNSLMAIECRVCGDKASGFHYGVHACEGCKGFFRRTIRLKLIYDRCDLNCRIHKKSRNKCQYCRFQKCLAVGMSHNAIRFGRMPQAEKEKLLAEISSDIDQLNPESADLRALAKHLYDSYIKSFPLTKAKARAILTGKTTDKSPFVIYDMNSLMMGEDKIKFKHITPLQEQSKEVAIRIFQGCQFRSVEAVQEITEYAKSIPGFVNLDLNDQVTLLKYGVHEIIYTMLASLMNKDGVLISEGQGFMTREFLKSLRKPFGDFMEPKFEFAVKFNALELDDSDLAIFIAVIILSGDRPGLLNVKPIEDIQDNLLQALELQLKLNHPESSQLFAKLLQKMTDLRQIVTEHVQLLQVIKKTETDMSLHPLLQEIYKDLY

Assay [10] addresses human RAR-related Orphan Receptor gamma (RORg), RORC (gene 6097) (UniProt P51449). As to the kind of experiment: ATG_RORg_TRANS: Attagene TRANS-FACTORIAL HepG2 Assay for human RAR-related Orphan Receptor gamma (RORg) (AID 2283011; active = hit-call score of the fitted dose curve at least 0.9, where 1 is the maximum). A digest of the protocol: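 HepG2 cells transiently transfected with GAL4-UAS reporter units and chimeric RORg-Gal4 construct; after 24 h chemical exposure, reporter mRNA measured by RT-PCR with fluorescent capillary electrophoresis, gain of signal fitted against DMSO.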

The target of assay [11] is Retinoic acid receptor RXR-alpha (Homo sapiens) (UniProt P19793). Description: ATG_RXRa_TRANS: Attagene TRANS-FACTORIAL HepG2 Assay for human Retinoid X Receptor alpha (RXRa) (AID 2283012; active = hit-call score of the fitted dose curve at least 0.9, where 1 is the maximum). Put shortly: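 HepG2 cells transiently transfected with GAL4-UAS reporter units and chimeric RXRa-Gal4 protein, treated 24 h. Reporter mRNA measured by RT-PCR, fluorescent labelling, HpaI digestion and capillary electrophoresis. Induction fitted against DMSO.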
Retinoic acid receptor RXR-alpha (Homo sapiens), sequence (P19793 whole entry, looked up, the tested form may be a part): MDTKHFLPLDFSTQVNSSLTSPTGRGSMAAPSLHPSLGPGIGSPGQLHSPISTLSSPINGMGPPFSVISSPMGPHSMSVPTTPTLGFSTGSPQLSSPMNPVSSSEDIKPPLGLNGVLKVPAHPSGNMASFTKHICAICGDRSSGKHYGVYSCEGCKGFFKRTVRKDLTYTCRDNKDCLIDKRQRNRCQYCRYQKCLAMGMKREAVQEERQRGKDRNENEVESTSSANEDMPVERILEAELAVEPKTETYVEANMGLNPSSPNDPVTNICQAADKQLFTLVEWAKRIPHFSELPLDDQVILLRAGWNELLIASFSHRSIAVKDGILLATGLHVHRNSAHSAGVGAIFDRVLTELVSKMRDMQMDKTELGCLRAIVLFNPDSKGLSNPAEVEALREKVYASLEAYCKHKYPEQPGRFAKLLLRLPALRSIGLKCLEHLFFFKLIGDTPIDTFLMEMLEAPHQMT

The target in assay [12] is human Thyroid Receptor alpha (THRa1), THRA (gene 7067) (UniProt P10827). As to the kind of experiment: ATG_THRa1_TRANS: Attagene TRANS-FACTORIAL HepG2 Assay for human Thyroid Receptor alpha (THRa1) (AID 2283014; active = hit-call score of the fitted dose curve at least 0.9, where 1 is the maximum). A digest of the protocol: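 HepG2 cells transiently transfected with chimeric NR-Gal4 and GAL4-UAS reporter units, dosed 24 h. Reporter mRNA quantified by RT-PCR, fluorescent labeling, HpaI digestion and capillary electrophoresis; gain-of-signal fit versus DMSO.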
human Thyroid Receptor alpha (THRa1), THRA (gene 7067), sequence (P10827 whole entry, looked up, the tested form may be a part): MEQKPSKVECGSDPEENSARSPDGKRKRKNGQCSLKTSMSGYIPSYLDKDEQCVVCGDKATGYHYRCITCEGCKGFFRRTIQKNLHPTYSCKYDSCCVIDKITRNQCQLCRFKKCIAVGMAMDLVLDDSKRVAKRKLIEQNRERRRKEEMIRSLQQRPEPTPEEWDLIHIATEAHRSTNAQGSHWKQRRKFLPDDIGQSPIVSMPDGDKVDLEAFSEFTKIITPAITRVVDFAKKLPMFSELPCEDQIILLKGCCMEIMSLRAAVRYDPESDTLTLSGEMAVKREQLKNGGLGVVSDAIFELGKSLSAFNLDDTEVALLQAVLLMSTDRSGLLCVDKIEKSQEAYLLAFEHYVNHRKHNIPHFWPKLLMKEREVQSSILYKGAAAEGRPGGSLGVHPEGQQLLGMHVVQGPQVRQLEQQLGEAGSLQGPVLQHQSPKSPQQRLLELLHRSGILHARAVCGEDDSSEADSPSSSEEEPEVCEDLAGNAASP

Read-out in assay [13]: Interleukin-1 alpha (IL1a), IL1A (gene 3552)
Description: BSK_BE3C_IL1a: BioMAP Diversity Plus: BE3C Assay for Interleukin-1 alpha (IL1a) Biomarker Activity (AID 2283016). The following applies: primary human bronchial epithelial cells; actives raise or lower the signal. Put shortly: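 Human primary bronchial epithelial cells, 24 h chemical exposure; IL-1a quantified by ELISA, fitted bidirectionally against DMSO. Cytotoxicity assessed in parallel by SRB total-protein staining at the time of measurement.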

Assay [14] deals with human Retinoic Acid Receptor beta (RARb), RARB (gene 5915) (UniProt P10826). Description: ATG_RARb_TRANS: Attagene TRANS-FACTORIAL HepG2 Assay for human Retinoic Acid Receptor beta (AID 2283004; active = hit-call score of the fitted dose curve at least 0.9, where 1 is the maximum). A digest of the protocol:
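HepG2 cells were transiently transfected with GAL4-UAS reporter units that report activity of exogenous chimeric NR-Gal4 proteins, then exposed to compound for 24 h. Reporter mRNA was quantified by RT-PCR with capillary electrophoresis fluorescence, as gain of signal over DMSO.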

The target in assay [15] is human Retinoid X Receptor beta (RXRb), RXRB (gene 6257) (UniProt P28702). As to the kind of experiment: ATG_RXRb_TRANS: Attagene TRANS-FACTORIAL HepG2 Assay for human Retinoid X Receptor beta (RXRb) (AID 2283013; active = hit-call score of the fitted dose curve at least 0.9, where 1 is the maximum). Put shortly:
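HepG2 cells were transiently transfected with multiplexed GAL4-UAS reporters and a chimeric RXRb-Gal4 construct, then exposed for 24 h. Reporter mRNA was quantified by RT-PCR, FAM labeling, HpaI digestion and capillary electrophoresis; gain of signal was scored against DMSO.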

Read-out in assay [16]: E-selectin (Homo sapiens) (UniProt P16581)
Description: BSK_3C_Eselectin: BioMAP Diversity Plus: 3C Assay for Eselectin Biomarker Activity (AID 2283015).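 Note: cell surface E-selectin protein quantified by ELISA 24 h after dosing.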 The following applies: primary human endothelial cells (HUVEC); actives raise or lower the signal. Put shortly: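 Primary human umbilical vein endothelial cells (3C system), read 24 h after compound addition; E-selectin measured by ELISA. Bidirectional curve fitting against DMSO baseline; cytotoxicity by parallel SRB total-protein staining.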

In assay [17] the target is human RAR-related Orphan Receptor beta (RORb), RORB (gene 6096) (UniProt Q92753). Description: ATG_RORb_TRANS: Attagene TRANS-FACTORIAL HepG2 Assay for human RAR-related Orphan Receptor beta (RORb) (AID 2283010; active = hit-call score of the fitted dose curve at least 0.9, where 1 is the maximum). A digest of the protocol: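 HepG2 cells transiently transfected with GAL4-UAS reporter units expressing chimeric NR-Gal4 protein; reporter mRNA measured 24 h after dosing by RT-PCR, 6-FAM labelling and capillary electrophoresis. Gain-of-signal fitted relative to DMSO baseline.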
human RAR-related Orphan Receptor beta (RORb), RORB (gene 6096), sequence (Q92753 whole entry, looked up, the tested form may be a part): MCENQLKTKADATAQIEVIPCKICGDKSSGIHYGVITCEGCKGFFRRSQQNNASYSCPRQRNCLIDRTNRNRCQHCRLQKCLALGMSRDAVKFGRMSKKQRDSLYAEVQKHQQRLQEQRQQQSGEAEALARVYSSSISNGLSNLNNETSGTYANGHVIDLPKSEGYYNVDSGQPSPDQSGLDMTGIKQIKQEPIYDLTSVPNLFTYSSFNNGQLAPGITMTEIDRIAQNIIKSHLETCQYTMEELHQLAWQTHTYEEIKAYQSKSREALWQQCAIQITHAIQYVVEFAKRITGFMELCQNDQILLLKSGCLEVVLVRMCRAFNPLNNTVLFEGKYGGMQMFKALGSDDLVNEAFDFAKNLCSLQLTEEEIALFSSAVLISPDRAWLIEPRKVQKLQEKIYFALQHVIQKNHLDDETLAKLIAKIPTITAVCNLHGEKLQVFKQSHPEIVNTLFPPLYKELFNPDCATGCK

In assay [18] the target is Nuclear receptor subfamily 1 group I member 2 (Homo sapiens) (UniProt O75469). As to the kind of experiment: ATG_PXR_TRANS: Attagene TRANS-FACTORIAL HepG2 Assay for human Pregnane X Receptor (PXR) (AID 2283008; active = hit-call score of the fitted dose curve at least 0.9, where 1 is the maximum). A digest of the protocol:
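Read-out is fluorescence of labelled reporter cDNA fragments separated by capillary electrophoresis after RT-PCR and HpaI digestion. Source: HepG2 cells carrying PXR-GAL4/UAS reporter constructs, treated 24 h; activity fitted upward relative to DMSO.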

human Retinoic Acid Receptor beta (RARb), RARB (gene 5915), sequence (P10826 whole entry, looked up, the tested form may be a part): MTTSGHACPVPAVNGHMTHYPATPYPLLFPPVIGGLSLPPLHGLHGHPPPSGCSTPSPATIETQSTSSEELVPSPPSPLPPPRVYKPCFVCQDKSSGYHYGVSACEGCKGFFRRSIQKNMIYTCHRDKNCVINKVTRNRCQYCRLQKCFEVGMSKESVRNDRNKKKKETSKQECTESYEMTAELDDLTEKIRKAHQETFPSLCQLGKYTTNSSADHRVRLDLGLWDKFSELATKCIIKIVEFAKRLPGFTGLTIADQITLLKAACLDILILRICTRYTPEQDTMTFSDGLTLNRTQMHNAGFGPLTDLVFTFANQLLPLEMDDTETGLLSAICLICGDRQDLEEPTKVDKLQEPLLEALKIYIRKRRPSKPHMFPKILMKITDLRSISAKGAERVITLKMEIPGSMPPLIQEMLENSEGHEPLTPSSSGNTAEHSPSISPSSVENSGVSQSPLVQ
human RAR-related Orphan Receptor gamma (RORg), RORC (gene 6097), sequence (P51449 whole entry, looked up, the tested form may be a part): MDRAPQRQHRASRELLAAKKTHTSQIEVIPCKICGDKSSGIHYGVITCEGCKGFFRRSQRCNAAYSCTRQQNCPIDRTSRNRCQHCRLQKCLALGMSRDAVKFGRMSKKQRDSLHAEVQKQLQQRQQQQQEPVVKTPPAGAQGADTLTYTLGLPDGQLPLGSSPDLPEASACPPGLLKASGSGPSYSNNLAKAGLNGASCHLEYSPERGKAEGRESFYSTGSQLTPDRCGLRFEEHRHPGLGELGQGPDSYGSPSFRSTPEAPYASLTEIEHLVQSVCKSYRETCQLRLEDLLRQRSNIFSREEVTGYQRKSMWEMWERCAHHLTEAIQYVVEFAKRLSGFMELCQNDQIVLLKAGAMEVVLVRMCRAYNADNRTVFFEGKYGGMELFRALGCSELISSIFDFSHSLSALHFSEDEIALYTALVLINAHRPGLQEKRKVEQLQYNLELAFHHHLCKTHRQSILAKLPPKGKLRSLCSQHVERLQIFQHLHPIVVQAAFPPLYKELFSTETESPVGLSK
E-selectin (Homo sapiens), sequence (P16581 whole entry, looked up): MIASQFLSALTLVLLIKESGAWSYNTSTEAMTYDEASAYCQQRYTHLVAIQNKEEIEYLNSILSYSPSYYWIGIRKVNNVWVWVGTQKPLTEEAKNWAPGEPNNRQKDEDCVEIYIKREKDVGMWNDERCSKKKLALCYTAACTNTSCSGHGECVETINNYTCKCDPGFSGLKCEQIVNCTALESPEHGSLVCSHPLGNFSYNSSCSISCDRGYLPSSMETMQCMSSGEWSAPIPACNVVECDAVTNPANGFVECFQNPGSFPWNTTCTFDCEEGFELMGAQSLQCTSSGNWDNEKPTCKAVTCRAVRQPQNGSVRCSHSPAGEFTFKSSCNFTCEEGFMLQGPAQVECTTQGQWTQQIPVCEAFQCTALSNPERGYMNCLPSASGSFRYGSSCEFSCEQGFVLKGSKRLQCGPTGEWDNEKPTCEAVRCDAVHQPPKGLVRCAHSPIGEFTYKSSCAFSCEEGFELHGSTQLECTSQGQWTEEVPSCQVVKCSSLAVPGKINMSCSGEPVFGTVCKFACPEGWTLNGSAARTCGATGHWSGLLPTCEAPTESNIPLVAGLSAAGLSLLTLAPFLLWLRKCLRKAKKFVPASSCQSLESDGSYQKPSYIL
human Retinoid X Receptor beta (RXRb), RXRB (gene 6257), sequence (P28702 whole entry, looked up, the tested form may be a part): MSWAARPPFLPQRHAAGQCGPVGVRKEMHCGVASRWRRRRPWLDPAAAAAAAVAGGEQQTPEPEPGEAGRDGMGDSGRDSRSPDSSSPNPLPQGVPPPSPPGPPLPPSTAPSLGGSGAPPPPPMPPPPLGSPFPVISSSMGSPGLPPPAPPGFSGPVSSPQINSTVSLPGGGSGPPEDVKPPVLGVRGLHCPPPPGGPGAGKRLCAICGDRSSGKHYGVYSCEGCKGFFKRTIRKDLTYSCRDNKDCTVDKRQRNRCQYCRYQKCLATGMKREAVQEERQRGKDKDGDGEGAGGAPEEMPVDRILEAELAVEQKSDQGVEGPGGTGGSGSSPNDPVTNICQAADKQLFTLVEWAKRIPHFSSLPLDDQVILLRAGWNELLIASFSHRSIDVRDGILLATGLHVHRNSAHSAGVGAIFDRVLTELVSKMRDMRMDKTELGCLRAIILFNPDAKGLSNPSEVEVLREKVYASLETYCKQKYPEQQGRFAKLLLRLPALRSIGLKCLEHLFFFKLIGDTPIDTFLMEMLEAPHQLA
Nuclear receptor subfamily 1 group I member 2 (Homo sapiens), sequence (O75469 whole entry, looked up, the tested form may be a part): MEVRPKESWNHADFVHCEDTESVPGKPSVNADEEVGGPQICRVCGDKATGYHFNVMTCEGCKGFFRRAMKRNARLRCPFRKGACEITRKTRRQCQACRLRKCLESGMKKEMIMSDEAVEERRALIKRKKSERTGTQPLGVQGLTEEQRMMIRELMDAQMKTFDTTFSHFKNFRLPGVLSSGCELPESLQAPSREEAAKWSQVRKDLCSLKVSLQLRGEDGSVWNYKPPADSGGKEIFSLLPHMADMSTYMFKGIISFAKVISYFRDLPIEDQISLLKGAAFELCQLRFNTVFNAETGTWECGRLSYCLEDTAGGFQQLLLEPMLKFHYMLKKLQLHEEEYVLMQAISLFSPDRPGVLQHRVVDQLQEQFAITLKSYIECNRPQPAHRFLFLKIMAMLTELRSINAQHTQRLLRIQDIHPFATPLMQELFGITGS

With `CC(N)=O`, the outcome in assay [1], in assay [2], in assay [3], in [4], in assay [5] and in [6] was inactive. Also, the result in assay [7], in assay [8], in [9], in [10], in assay [11] and in assay [12] was inactive. Also, in assay [13], the result was inactive.
With `CC(=O)OC1CC(C)OC(C)O1` (centres undefined), the outcome in [1], in [2], in assay [4], in assay [5], in assay [7] and in assay [14] was inactive. The outcome in assay [8], in assay [9], in assay [10], in [11], in assay [15] and in assay [16] was inactive. Also, the outcome in assay [13] was inactive.
As a reminder, the AC50 is the concentration giving half of the maximal activity seen. With `CC(C)OC(=O)C(C)(C)Oc1ccc(C(=O)c2ccc(Cl)cc2)cc1`, the half-maximal activity concentration (AC50) in assay [1] is 19.8 µM (active); in assay [5], 32.4 µM (active); in [8], 15.8 µM (active); in assay [15] it was 26.9 µM (active). In addition, the outcome in [2], in [4], in assay [7], in [10], in [11] and in assay [16] was inactive. Further, in assay [13], the outcome was inactive.
`OCC(O)CO`: the result in assay [2], in assay [3], in assay [4], in [5], in [7] and in [8] was inactive. Further, the result in [13] was inactive.
As to `NC=O`, the call in [1], in assay [2], in assay [4], in assay [5], in assay [6] and in assay [7] was inactive. For the same compound, the call in assay [14], in assay [8], in assay [17], in assay [15], in assay [12] and in [16] was inactive. Besides, the outcome in assay [13] was inactive.
Regarding `C#CC(O)C(CC)CCCC` (centres undefined), the outcome in assay [1], in assay [2], in assay [4], in assay [5], in [7] and in assay [8] was inactive. Also, the compound was called inactive in assay [17], in assay [15], in assay [16] and in assay [13]. Also, in assay [9], the AC50 was 59.2 µM (active).
As for `O=C1NC(=O)C(c2ccccc2)(c2ccccc2)N1`, the compound was called inactive in assay [1], in assay [2], in assay [3], in [4], in assay [5] and in [7]. Also, the outcome in [8], in assay [9], in [18], in assay [11], in assay [16] and in assay [13] was inactive.
As for `Cc1ccc(-c2cc(C(F)(F)F)nn2-c2ccc(S(N)(=O)=O)cc2)cc1`, the call in assay [1], in [14] and in assay [9] was inactive. For the same compound, the AC50 in assay [2] is 31.7 µM (active); in [4], 33.9 µM (active); in assay [5], 31 µM (active); in assay [7] it was 36.8 µM (active); in assay [8] it was 20 µM (active); in assay [13] it was 33.3 µM (active).
